Consider 13 compounds from PubChem BioAssay.

Unmarked numbers belong to inactive results. The rule behind the calls is not given here.

For orientation: inhibition means the change of the read-out against control, counted positive when it falls.

In the test the target is L-lactate dehydrogenase (Plasmodium falciparum (isolate CDC / Honduras)) (UniProt Q27743). The test can be described thus: PfLDH activity inhibition – cell lysate, 3D7 strain, counter-screen for P. falciparum growth inhibition project (AID 2304).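 Note: 0% = vehicle and 100% = reference inhibitor.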 Conditions: P. falciparum 3D7 crude extract, LDH APAD/NBT absorbance; at 2 µM; active compounds read high.
Sequence of L-lactate dehydrogenase (Plasmodium falciparum (isolate CDC / Honduras)) (Q27743 whole entry, looked up): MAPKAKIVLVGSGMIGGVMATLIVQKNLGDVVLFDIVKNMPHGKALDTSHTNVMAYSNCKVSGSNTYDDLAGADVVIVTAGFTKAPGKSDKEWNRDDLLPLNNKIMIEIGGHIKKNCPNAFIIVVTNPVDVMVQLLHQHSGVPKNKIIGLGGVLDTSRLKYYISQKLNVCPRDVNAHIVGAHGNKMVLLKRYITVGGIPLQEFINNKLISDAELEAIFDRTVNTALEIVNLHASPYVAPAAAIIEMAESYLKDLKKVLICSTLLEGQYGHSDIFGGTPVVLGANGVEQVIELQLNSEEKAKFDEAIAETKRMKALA
For the compound `Cc1cc(N(C)CCCN(C)C)nc(Nc2ccc(Br)cc2)n1`, the inhibition is 1%.
The value for `Cc1noc(C)c1-c1cccc(CNCc2cccc(-c3ccc(-c4nc5ccc(C(F)(F)F)cc5[nH]4)s3)c2)c1` was 0%; that for `CN(C(=O)C1(c2ccc(Cl)cc2)CC1)C1CCN(CCCCCNC(=O)/C=C/c2ccc(Cl)c(Cl)c2)CC1` was -2%.
The value for `Cc1cc(N[C@@H](CC(C)C)C(=O)Nc2ccccc2)nc(NCC2CCCCC2)n1` was 1%; that for `Nc1c2c(nc3ccc(NC(=O)CCCCCCc4ccccc4)cc13)CCCC2` was 4%.
Under `O=C(/C=C/c1ccccc1Cl)NC1CCC(CN2CCC(c3c[nH]c4ccncc34)CC2)CC1` (stereo not drawn) stands -2%; under `Cc1ccc(Cn2nc(Cl)c(N3CCCNCC3)cc2=O)cc1NC(=O)Nc1ccc(-c2ccccc2)cc1`, -1%.
Consider `COc1c(C2CCN(CCCCNC(=O)c3ccc(NC(=O)c4ccc(C#N)cc4)cc3)CC2)ccc2c1CCCC2`, for which the inhibition is 1%.
As to `O=S(=O)(NCCN1CCCC1)c1ccc(-c2ccc(CNCc3ccc(F)cc3)cc2)s1`, the inhibition is 6%.
Under `CCN(c1ccccc1)S(=O)(=O)c1ccc(OC)c(NC(=O)c2cccc(C(F)(F)F)c2)c1` stands -2%; under `O=C(Nc1cccc(C(F)(F)F)c1)c1ccc(S(=O)(=O)NCC2CCN(CC3CCCCC3)CC2)cc1`, -4%.
The value for `Cc1cc(N(C)C2CCN(CC3CCCCC3)C2)nc(Nc2ccc(Br)cc2)n1` (stereo not drawn) was -1%; that for `CC(=O)Nc1ccc(OCCCCN(Cc2ccccc2C(F)(F)F)c2ccc(C#N)c(C(F)(F)F)c2)cc1` was 1%.
